# According to PubChem BioAssay (NCI):
# The panel holds about 79,000 compounds, 15% with a hit somewhere; the sample as a whole holds those more often. Values without a mark were called inactive. The source made the active and inactive calls. No stated cut-off is given here; in the data, active means growth inhibition above about 70%; inactive means the rest.
# Legend:
# [1] = NCI Yeast Anticancer Drug Screen. Data for the rad52 strain (AID 147);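 further: 0% = growth of vehicle-treated control cultures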; conditions: S. cerevisiae rad52 mutant growth inhibition, active compounds read high
# Procedure, shortened: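 DNA repair-defective yeast; compound exposure; growth scored against vehicle controls.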
# [2] = NCI Yeast Anticancer Drug Screen. Data for the wt1 strain (AID 149);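 further: 0% = growth of vehicle-treated wt1 cultures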; conditions: S. cerevisiae wt1 strain (SPY 50644) growth inhibition, active compounds read high
# Procedure, shortened: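 Yeast wt1 strain exposed to compounds; growth inhibition measured relative to vehicle-treated controls.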
# [3] = NCI Yeast Anticancer Drug Screen. Data for the rad50EPP+ strain (AID 151);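 further: 0% = growth of vehicle-treated control cultures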; conditions: S. cerevisiae rad50 mutant strain, active compounds read high
# Procedure, shortened: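 rad50EPP+ yeast treated with test compounds. Readout: growth vs vehicle control.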
# [4] = NCI Yeast Anticancer Drug Screen. Data for the mec2-1 strain (AID 157); conditions: S. cerevisiae mec2-1 strain, active compounds read high
# Procedure, shortened: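 Growth inhibition is read against vehicle-treated controls after compound exposure of the mec2-1 yeast strain, which is defective in DNA damage repair or cell cycle control.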
# [5] = NCI Yeast Anticancer Drug Screen. Data for the rad14 strain (AID 159);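 further: 0% = growth of vehicle-treated control cultures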; conditions: S. cerevisiae rad14 strain growth inhibition, active compounds read high
# Procedure, shortened: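 Yeast cells carrying a defined DNA-repair defect were exposed to compounds, and growth inhibition was calculated relative to vehicle-treated control cultures.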
# [6] = NCI Yeast Anticancer Drug Screen. Data for the sgs1 mgt1 strain (AID 161);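 further: 0% = growth of cultures given vehicle only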; conditions: S. cerevisiae sgs1 mgt1 strain, active compounds read high
# Procedure, shortened: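 Growth of a repair-deficient yeast mutant was monitored after compound treatment and expressed as inhibition relative to vehicle-treated cultures.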
# [7] = NCI Yeast Anticancer Drug Screen. Data for the CLN2oe strain (AID 163);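 further: 0% = growth of vehicle-only control cultures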; conditions: S. cerevisiae CLN2oe strain, active compounds read high
# Procedure, shortened: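 Compound-treated yeast; growth vs vehicle ctrl = % inhibition. Genetically altered strain (cell-cycle control).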
# [8] = NCI Yeast Anticancer Drug Screen. Data for the cln2 rad14 strain (AID 165);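 further: 0% = growth equal to vehicle treated cultures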; conditions: S. cerevisiae cln2 rad14 strain, active compounds read high
# Procedure, shortened: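 Growth inhibition, relative to vehicle-treated controls, is the read-out. The test organism is a yeast strain with defined genetic alterations, cln2 rad14.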
# [9] = NCI Yeast Anticancer Drug Screen. Data for the bub3 strain (AID 167); conditions: S. cerevisiae bub3 mutant strain, active compounds read high
# Procedure, shortened: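 Compounds were applied to a genetically altered yeast strain carrying a cell-cycle control defect. Growth inhibition was scored against vehicle-treated controls.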
# [10] = NCI Yeast Anticancer Drug Screen. Data for the wt2 strain (AID 169);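 further: 0% = growth of vehicle-treated yeast cultures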; conditions: S. cerevisiae wt2 strain growth inhibition, active compounds read high
# Procedure, shortened: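 Compound exposure of yeast; growth compared with vehicle controls; inhibition reported.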
# [11] = NCI Yeast Anticancer Drug Screen. Data for the mlh1 strain (AID 171);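 further: 0% = growth of vehicle-treated control cultures of the same strain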; conditions: S. cerevisiae mlh1 strain growth inhibition, active compounds read high
# Procedure, shortened: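 Compounds are applied to a genetically altered yeast strain, and its growth is compared with that of vehicle-treated cultures to give percent inhibition.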
# [12] = NCI Yeast Anticancer Drug Screen. Data for the sgs1 strain (AID 173);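 further: 0% = growth of vehicle-only control cultures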; conditions: S. cerevisiae sgs1 mutant, active compounds read high
# Procedure, shortened: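 Compounds applied to genetically altered yeast; growth compared with vehicle-treated cultures to give % inhibition.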
# [13] = NCI Yeast Anticancer Drug Screen. Data for the mlh1 rad18 strain (AID 175); conditions: S. cerevisiae mlh1 rad18 strain growth inhibition, active compounds read high
# Procedure, shortened: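 Cells of a genetically altered yeast strain, deficient in DNA damage repair, were treated with compound. Their growth was then compared with that of vehicle-treated cultures to give inhibition.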
# [14] = NCI Yeast Anticancer Drug Screen. Data for the rad18 strain (AID 177); conditions: S. cerevisiae rad18 mutant growth inhibition, active compounds read high
# Procedure, shortened: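 Compounds are applied to a repair-deficient yeast strain, and growth is compared with that of vehicle-treated cultures to give percent inhibition.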
# [15] = NCI Yeast Anticancer Drug Screen. Data for the rad50 strain (AID 155);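 further: 0% = growth of vehicle-only cultures of the same strain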; conditions: S. cerevisiae rad50 strain growth inhibition, active compounds read high
# Procedure, shortened: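 Yeast carrying a defined DNA repair defect were exposed to test compounds, and growth was compared with vehicle-treated controls to give percent inhibition.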
# [16] = at 5.0 µM (retest, dose inferred, filed as 0.5)
# [17] = at 50.0 µM (retest, dose inferred, filed as 5.0)
smiles,measurement,setting,value
CN(C)Cc1cccc(CN(C)C)[c]1[Sn]([Br])([c]1ccccc1)[c]1ccccc1,growth inhibition,[1]; at 1.2 µM,28%
same,growth inhibition,[1]; at 3.7 µM,45%
same,growth inhibition,[1]; at 11.0 µM,57%
same,growth inhibition,[1]; at 33.0 µM,74% (active)
same,growth inhibition,[1]; at 100.0 µM,97% (active)
same,growth inhibition,[2]; at 1.2 µM,20%
same,growth inhibition,[2]; at 3.7 µM,36%
same,growth inhibition,[2]; at 11.0 µM,49%
same,growth inhibition,[2]; at 33.0 µM,58%
same,growth inhibition,[2]; at 100.0 µM,96% (active)
same,growth inhibition,[3]; at 1.2 µM,19%
same,growth inhibition,[3]; at 3.7 µM,32%
same,growth inhibition,[3]; at 11.0 µM,30%
same,growth inhibition,[3]; at 33.0 µM,36%
same,growth inhibition,[3]; at 100.0 µM,39%
same,growth inhibition,[4]; at 1.2 µM,2%
same,growth inhibition,[4]; at 3.7 µM,22%
same,growth inhibition,[4]; [16],47%
same,growth inhibition,[4]; at 11.0 µM,42%
same,growth inhibition,[4]; at 33.0 µM,56%
same,growth inhibition,[4]; [17],98% (active)
same,growth inhibition,[4]; at 50.0 µM,86.2% (active)
same,growth inhibition,[4]; at 100.0 µM,94% (active)
same,growth inhibition,[5]; at 1.2 µM,-3%
same,growth inhibition,[5]; at 3.7 µM,17%
same,growth inhibition,[5]; at 11.0 µM,27%
same,growth inhibition,[5]; at 33.0 µM,78% (active)
same,growth inhibition,[5]; at 100.0 µM,97% (active)
same,growth inhibition,[6]; [16],18%
same,growth inhibition,[6]; [17],95% (active)
same,growth inhibition,[6]; at 50.0 µM,88.8% (active)
same,growth inhibition,[7]; at 1.2 µM,-8%
same,growth inhibition,[7]; at 3.7 µM,1%
same,growth inhibition,[7]; at 11.0 µM,15%
same,growth inhibition,[7]; at 33.0 µM,30%
same,growth inhibition,[7]; at 100.0 µM,91% (active)
same,growth inhibition,[8]; [16],13%
same,growth inhibition,[8]; [17],66%
same,growth inhibition,[8]; at 50.0 µM,86.9% (active)
same,growth inhibition,[9]; at 1.2 µM,-7%
same,growth inhibition,[9]; at 3.7 µM,6%
same,growth inhibition,[9]; [16],32%
same,growth inhibition,[9]; at 11.0 µM,18%
same,growth inhibition,[9]; at 33.0 µM,50%
same,growth inhibition,[9]; [17],95% (active)
same,growth inhibition,[9]; at 50.0 µM,88.8% (active)
same,growth inhibition,[9]; at 100.0 µM,95% (active)
same,growth inhibition,[10]; at 1.2 µM,10%
same,growth inhibition,[10]; at 3.7 µM,13%
same,growth inhibition,[10]; at 11.0 µM,41%
same,growth inhibition,[10]; at 33.0 µM,87% (active)
same,growth inhibition,[10]; at 100.0 µM,97% (active)
same,growth inhibition,[11]; at 1.2 µM,-2%
same,growth inhibition,[11]; at 3.7 µM,23%
same,growth inhibition,[11]; at 11.0 µM,37%
same,growth inhibition,[11]; at 33.0 µM,60%
same,growth inhibition,[11]; at 100.0 µM,96% (active)
same,growth inhibition,[12]; at 1.2 µM,8%
same,growth inhibition,[12]; at 3.7 µM,44%
same,growth inhibition,[12]; at 11.0 µM,66%
same,growth inhibition,[12]; at 33.0 µM,81% (active)
same,growth inhibition,[12]; at 100.0 µM,97% (active)
same,growth inhibition,[13]; [16],44%
same,growth inhibition,[13]; [17],98% (active)
same,growth inhibition,[13]; at 50.0 µM,90.7% (active)
same,growth inhibition,[14]; at 1.2 µM,42%
same,growth inhibition,[14]; at 3.7 µM,67%
same,growth inhibition,[14]; at 11.0 µM,74% (active)
same,growth inhibition,[14]; at 33.0 µM,82% (active)
same,growth inhibition,[14]; at 100.0 µM,97% (active)
CCCCCCSc1nc(COC(=O)NC)c(COC(=O)NC)n1C,growth inhibition,[1]; at 1.2 µM,-1%
same,growth inhibition,[1]; at 3.7 µM,0%
same,growth inhibition,[1]; at 11.0 µM,-2%
same,growth inhibition,[1]; at 33.0 µM,25%
same,growth inhibition,[1]; at 100.0 µM,98% (active)
same,growth inhibition,[3]; at 1.2 µM,-3%
same,growth inhibition,[3]; at 3.7 µM,-6%
same,growth inhibition,[3]; at 11.0 µM,-6%
same,growth inhibition,[3]; at 33.0 µM,5%
same,growth inhibition,[3]; at 100.0 µM,87% (active)
same,growth inhibition,[15]; at 1.2 µM,0%
same,growth inhibition,[15]; at 3.7 µM,-48%
same,growth inhibition,[15]; [16],0%
same,growth inhibition,[15]; at 11.0 µM,20%
same,growth inhibition,[15]; at 33.0 µM,54%
same,growth inhibition,[15]; [17],91% (active)
same,growth inhibition,[15]; at 50.0 µM,49.6%
same,growth inhibition,[15]; at 100.0 µM,99% (active)
same,growth inhibition,[4]; at 1.2 µM,-1%
same,growth inhibition,[4]; at 3.7 µM,2%
same,growth inhibition,[4]; [16],0%
same,growth inhibition,[4]; at 11.0 µM,0%
same,growth inhibition,[4]; at 33.0 µM,9%
same,growth inhibition,[4]; [17],27%
same,growth inhibition,[4]; at 50.0 µM,98.3% (active)
same,growth inhibition,[4]; at 100.0 µM,99% (active)
same,growth inhibition,[5]; at 1.2 µM,-3%
same,growth inhibition,[5]; at 3.7 µM,-4%
same,growth inhibition,[5]; at 11.0 µM,-4%
same,growth inhibition,[5]; at 33.0 µM,28%
same,growth inhibition,[5]; at 100.0 µM,99% (active)
same,growth inhibition,[6]; [16],0%
same,growth inhibition,[6]; [17],5%
same,growth inhibition,[6]; at 50.0 µM,19.9%
same,growth inhibition,[7]; at 1.2 µM,-2%
same,growth inhibition,[7]; at 3.7 µM,-5%
same,growth inhibition,[7]; at 11.0 µM,-3%
same,growth inhibition,[7]; at 33.0 µM,20%
same,growth inhibition,[7]; at 100.0 µM,97% (active)
same,growth inhibition,[8]; [16],-2%
same,growth inhibition,[8]; [17],57%
same,growth inhibition,[8]; at 50.0 µM,72.8% (active)
same,growth inhibition,[9]; at 1.2 µM,-4%
same,growth inhibition,[9]; at 3.7 µM,0%
same,growth inhibition,[9]; [16],-2%
same,growth inhibition,[9]; at 11.0 µM,-4%
same,growth inhibition,[9]; at 33.0 µM,16%
same,growth inhibition,[9]; [17],45%
same,growth inhibition,[9]; at 50.0 µM,44.2%
same,growth inhibition,[9]; at 100.0 µM,99% (active)
same,growth inhibition,[10]; at 1.2 µM,-3%
same,growth inhibition,[10]; at 3.7 µM,-14%
same,growth inhibition,[10]; at 11.0 µM,-4%
same,growth inhibition,[10]; at 33.0 µM,33%
same,growth inhibition,[10]; at 100.0 µM,99% (active)
same,growth inhibition,[11]; at 1.2 µM,-1%
same,growth inhibition,[11]; at 3.7 µM,0%
same,growth inhibition,[11]; at 11.0 µM,-2%
same,growth inhibition,[11]; at 33.0 µM,32%
same,growth inhibition,[11]; at 100.0 µM,99% (active)
same,growth inhibition,[12]; at 1.2 µM,-4%
same,growth inhibition,[12]; at 3.7 µM,-3%
same,growth inhibition,[12]; at 11.0 µM,-6%
same,growth inhibition,[12]; at 33.0 µM,59%
same,growth inhibition,[12]; at 100.0 µM,99% (active)
same,growth inhibition,[13]; [16],-2%
same,growth inhibition,[13]; [17],74% (active)
same,growth inhibition,[13]; at 50.0 µM,98.3% (active)
same,growth inhibition,[14]; at 1.2 µM,-1%
same,growth inhibition,[14]; at 3.7 µM,-1%
same,growth inhibition,[14]; at 11.0 µM,-1%
same,growth inhibition,[14]; at 33.0 µM,33%
same,growth inhibition,[14]; at 100.0 µM,98% (active)
